Screens as filed in PubChem.
This is a sample that favours compounds with a hit; in the whole collection about 2.5% have one here.
CHT PAM: allosterically activates the human high affinity choline transporter; CHT-expressing cells, membrane potential dye, choline EC20; stronger effect = higher value; LV-AA mutant CHT in HEK293 cells; Q9GZV3; AID 488977; B-score at 10 µM; 0.49% of 310,000 active;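 active = initial fluorescence not abnormally high and integrated response B-score, plate-corrected, over 3 SD above library mean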
PKA-R1A activ: PKA-R1A complex activation; 0.083% of 340,000 active; activation, % at 11.4 µM; P00514+P68181; PKA-R1A dissociation, Cy5-IP20 fluorescence polarization; scaled: DMSO 0%, 113 µM cGMP 100%;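 active = percent activation above the mean of all tested compounds plus 3 SD, cut at about 19% in these data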;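 note: higher means more PKAc released from R1A so a rise in polarization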
CHT block: inhibits the human high affinity choline transporter | Q9GZV3 | CHT-expressing cells, membrane potential dye, choline response; stronger effect = lower value | B-score at 10 µM | 0.86% of 310,000 active | AID 488975;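 active = B-score over 3 SD under the library average, and starting fluorescence ratio not unusually high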;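 note: choline stimulus applied at its EC90 after an EC20 pre-addition; B-score computed on integrated fluorescence ratio after choline addition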
PKA-R2B activ: PKA-R2B complex activation | P22694+P31323 | PKA-R2B holoenzyme dissociation, Cy5-IP20 fluorescence polarization; R2B truncated from residue 108, S112A mutant; 0% DMSO only, 100% 113 µM cGMP | 0.079% of 340,000 active | activation, % at 11.4 µM;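 active = activation above a cutoff set at the mean over all compounds plus 3 SD, cut at about 18% in these data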;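 note: higher means more holoenzyme dissociation and a rise in polarization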
TMEM16A act: mouse TMEM16A channel activation, primary screen; Q8BHY3; HEK293 TMEM16A/YFP-H148Q/I152L, iodide quench fluorescence; stronger effect = lower value; B-score at 10 µM; 0.3% of 340,000 active; AID 623877;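 active = fluorescence-ratio B-score plate-corrected deviation score at least 3 library SD below zero, with starting fluorescence score within 5 deviations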;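 note: channel opened by trigger with iodide after compound preincubation; score built on the fluorescence ratio of max minus min over baseline; more negative score means more quench and so TMEM16A activation or potentiation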
Target sequence (Q8BHY3 whole entry, looked up): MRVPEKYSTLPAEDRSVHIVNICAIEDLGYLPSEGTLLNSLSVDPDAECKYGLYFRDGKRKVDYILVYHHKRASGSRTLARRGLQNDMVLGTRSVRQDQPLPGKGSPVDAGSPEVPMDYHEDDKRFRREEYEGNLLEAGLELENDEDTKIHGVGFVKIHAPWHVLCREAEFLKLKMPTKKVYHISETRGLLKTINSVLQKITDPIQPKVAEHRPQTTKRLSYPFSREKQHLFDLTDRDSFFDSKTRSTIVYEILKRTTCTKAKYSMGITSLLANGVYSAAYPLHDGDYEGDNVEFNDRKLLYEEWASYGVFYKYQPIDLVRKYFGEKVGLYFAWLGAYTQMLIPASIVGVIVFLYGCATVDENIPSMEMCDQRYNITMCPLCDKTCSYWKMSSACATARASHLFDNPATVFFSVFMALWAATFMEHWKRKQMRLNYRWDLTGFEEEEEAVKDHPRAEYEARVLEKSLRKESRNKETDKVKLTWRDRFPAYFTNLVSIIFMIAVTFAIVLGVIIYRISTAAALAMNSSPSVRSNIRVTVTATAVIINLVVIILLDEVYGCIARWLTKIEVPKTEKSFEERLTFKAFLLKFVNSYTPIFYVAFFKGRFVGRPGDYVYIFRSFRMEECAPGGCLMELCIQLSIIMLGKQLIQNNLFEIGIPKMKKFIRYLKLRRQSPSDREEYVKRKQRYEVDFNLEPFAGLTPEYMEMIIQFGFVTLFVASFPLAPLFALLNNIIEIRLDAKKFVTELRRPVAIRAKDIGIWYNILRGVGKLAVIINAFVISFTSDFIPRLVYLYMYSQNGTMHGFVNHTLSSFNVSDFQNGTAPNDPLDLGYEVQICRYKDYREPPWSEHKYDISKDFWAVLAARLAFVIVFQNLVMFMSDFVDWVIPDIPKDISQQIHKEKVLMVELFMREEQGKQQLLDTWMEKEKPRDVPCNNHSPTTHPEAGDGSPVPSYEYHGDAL
ANO1 block: blocks the mouse calcium-activated chloride channel TMEM16A. Q8BHY3. HEK293 TMEM16A/YFP iodide influx fluorescence, ionomycin. normalized B-score (activity score, 25-100; higher = stronger inhibition) at 10 µM. 1.2% of 310,000 active. AID 588511;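 active = ratio plate-corrected score three or more library SD toward inhibition, starting fluorescence score within five deviations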;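 note: score derived from kinetic fluorescence span divided by baseline fluorescence per well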
CHT inh conf: confirmation of human choline transporter CHT inhibitors. shares compounds with CHT block. CHT-expressing cells, choline membrane potential dye; LV-to-AA substituted CHT, HEK293 cells. CHT activity remaining % of control (stronger effect = lower value), % at 10 µM. 70% of 2,400 active. AID 493221;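 active = choline transporter activity left, mean of duplicates at 10 µM, below buffer-only control mean minus 3 SD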;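 note: depolarization triggered by choline at its EC90 following an EC20 pre-addition; 0% = hemicholinium-3 full block and 100% = buffer-only control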
HEK293 MPD ctr: counter-screen for CHT inhibitors: effect in parental HEK293 cells; membrane potential ratio readout (active if shifted either direction beyond buffer ±3SD; no single direction) at 10 µM; 4% of 2,400 active; shares compounds with CHT block; membrane potential dye, choline response; active = decrease or increase beyond buffer ±3SD;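 note: parental cells lack the transporter so any hit is non-specific; ratio is peak minus trough fluorescence over baseline after EC90 choline challenge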
* hit, by the source's call; i = inactive; / = not tested or not shown.

SMILES	CHT PAM	PKA-R1A activ	CHT block	PKA-R2B activ	TMEM16A act	ANO1 block	CHT inh conf	HEK293 MPD ctr
CN1/C(=C\C=Nc2cc(S(=O)(=O)N3CCOCC3)ccc2N2CCOCC2)C(C)(C)c2ccccc21	i	-2	i	-2	i	i	21%*	i
O=C(Nc1cccc(CNCCc2c[nH]c3ccccc23)c1)c1ccccc1Cl	i	2	-6.3*	-6	i	i	31%*	i
CCN1CCN(c2cc(C)c3cc(NC(=S)N4CCCCC4)ccc3n2)CC1	i	-1	-6.7*	1	i	i	47%*	i
CCOC(=O)CN1C(=O)S/C(=C/c2ccc(O)c([N+](=O)[O-])c2)C1=O	i	7	-5.5*	10	i	i	i	i
N#C/C(=N\Nc1ccc([N+](=O)[O-])cc1)C(N)=S	i	-4	-9.4*	4	i	100*	-9.8%*	i
COc1ccc(-c2nc3cc([N+](=O)[O-])ccc3o2)cc1	i	-7	-5.2*	-1	i	i	i	i
Cc1cc(C)n2nc(SCc3nnc(SCc4ccccc4)s3)nc2n1	i	-8	-6.1*	5	i	i	i	i
COc1ccc(N(C)S(=O)(=O)c2cccc(C(=O)NC3CCCC3)c2)cc1	i	0	i	2	i	i	/	/
O=C(NCc1ccccc1)C(c1c(F)cccc1Cl)N(C(=O)c1csnn1)C1CC1 (centres undefined)	i	1	i	-6	i	i	/	/
CC(C)c1ccc(CNn2cnnc2)cc1	i	-11	i	3	i	i	/	/
CCN(CC)C(=O)Cn1cc(SCC(=O)NC2CCCC2)c2ccccc21	i	-5	i	18	i	i	/	/
Cc1ccc(C(=O)/C=C/C(=O)O)cc1	i	0	-5.8*	-5	i	i	26%*	i
Cc1ccc(N2C(=O)N(CC(=O)Nc3c(C)cc(C)cc3Cl)C(=O)C2C)cc1 (centres undefined)	i	-10	-5*	-7	i	i	i	i
CC1CN(c2snnc2C=C2C(=O)OC(C)(C)OC2=O)CC(C)O1 (centres undefined)	i	1	i	2	i	i	/	/
COc1cccc(NC(=O)CN(C)C(=O)c2ccc3[nH]c4c(c3c2)CC(C)CC4)c1 (centres undefined)	/	3	/	12	i	/	/	/
CC(=O)OC(C(=O)NC1CCCCC1)c1ccc(Cl)c(Cl)c1 (centres undefined)	i	2	-11*	-3	i	i	i	i
CN1CCN(C(=S)c2ccc(OCC(=O)Nc3cccc(C(F)(F)F)c3)cc2)CC1	i	-3	-6.2*	3	i	i	i	i
Cc1ccc(-c2csc(NC(=O)c3ccccc3Cl)c2C(=O)O)cc1	i	-9	-5.9*	-3	i	i	66%*	i
CCOc1cccc(C2C(C(=O)c3ccco3)=C(O)C(=O)N2c2nnc(C)s2)c1 (centres undefined)	/	-4	/	3	i	/	/	/
CCCn1c(C(O)c2cc(OC)c(OC)c(OC)c2)nc2ccccc21 (centres undefined)	i	-8	i	-6	i	i	/	/
COc1cc(/C=C2/C(=N)N3C(=NC2=O)SN=C3S(C)(=O)=O)ccc1OS(=O)(=O)c1ccc(C)cc1	i	3	i	-2	i	i	/	/
Cc1oc(C(=O)O)cc1COc1ccc2c3c(c(=O)oc2c1C)CCC3	i	7	-6.6*	-5	i	i	43%*	i
O=C1N/C(=C/c2cccs2)C(=O)N1Cc1ccc(Br)cc1	i	-2	i	-10	i	i	/	/
COCCN1Cc2cccc(C(=O)Nc3ccc(C)cc3)c2C1=O	i	-5	i	6	i	i	/	/
O=S(=O)(c1ccc2oc(=S)[nH]c2c1)N1CCCCC1	i	1	i	-3	i	i	/	/
SMILES	CHT PAM	PKA-R1A activ	CHT block	PKA-R2B activ	TMEM16A act	ANO1 block	CHT inh conf	HEK293 MPD ctr
CN(C1CCCCC1)S(=O)(=O)c1ccc(SCC(=O)C(C)(C)C)nc1	/	6	/	-4	i	/	/	/
Cc1ccc(OCC(=O)N(Cc2ccccc2)c2c(N)n(Cc3ccccc3)c(=O)[nH]c2=O)c(C)c1	i	-6	i	-8	i	i	/	/
NC(=O)CC(NC(=O)c1ccccc1)c1ccc(N2CCCCCC2)c([N+](=O)[O-])c1 (centres undefined)	i	7	-8.6*	5	i	i	13%*	i
Cn1c(CNC(=O)c2cccs2)n[nH]c1=S	i	-8	i	1	i	i	/	/
CSc1nc(NCCCN(C)C)c2c3c(sc2n1)CN(C)CC3	i	/	i	/	/	i	/	/
COc1ccc(OCC(CO)N2CCN(c3ccccc3)CC2)cc1 (centres undefined)	/	6	/	6	i	/	/	/
O=C(NCCCn1ccnc1)/C(=C\c1ccc(Br)cc1)NC(=O)c1ccccc1	i	2	-5*	-13	i	i	59%*	i
CCOC(=O)CCCCCC(=O)Nc1ccc2c(c1)C(=O)N([C@H](C)CO)C[C@H](C)[C@@H](CN(C)S(C)(=O)=O)OCCCC[C@@H](C)O2	/	4	/	2	/	/	/	/
CC1CCCCC1NC(=O)c1c(O)nc2ccccn2c1=O (centres undefined)	i	0	-7.1*	-5	i	i	60%*	i
NC(=O)CCCn1c(C(=O)c2cc(Cl)c(N)c(Cl)c2)c2ccc(C(F)(F)F)cc2[n+]1[O-]	i	4	-10*	1	i	i	-1.6%*	i
Cc1ccc(Cl)cc1NC(=O)CCC(=O)O	i	0	i	6	i	i	/	/
CN(C)c1cc(-c2ccc(Cl)cc2Cl)oc(=O)c1Cl	i	-11	i	-1	i	i	/	/
CC(Cc1ccccc1)N1CCCC1=O (centres undefined)	/	-6	/	-3	i	/	/	/
CC(C)n1cc(CN2CCC(Oc3ccc(C(=O)N4CCCC4)cc3)CC2)cn1	i	-9	i	-11	i	i	/	/
O=C(NCCc1ccc(Cl)cc1)C1CCCN(c2ncnc3c2nc2n3CCCCC2)C1 (centres undefined)	i	-7	i	-2	i	i	/	/
CCOc1ccc(Br)cc1S(=O)(=O)N1CCCC1	i	3	-5.1*	-12	i	i	67%*	i
